Calls of active or inactive are those of the source. Unless noted, no rule for the calls is given here.
What was measured:
[1] = compound effects on lung adenocarcinoma cell viability – A549, calcein-AM fluorescence, 48 h, basal, profiling panel (AID 1162); settings: higher = more signal; also: test concentration not given here
[2] = compound effects on differentiated 3T3-L1 adipocyte viability – cell-based, 3T3-L1 adipocytes, calcein-AM fluorescence, 48 h, basal, profiling panel (AID 1163); settings: 3T3-L1 adipocytes viability, higher = more signal; also: test concentration not given here
[3] = compound effects on hepatocellular carcinoma cell viability – HepG2, calcein-AM fluorescence, 48 h, basal, profiling panel (AID 1164); settings: higher = more signal; also: test concentration not given here
[4] = compound effects on multiple myeloma cell viability – MM1S, calcein-AM fluorescence, 48 h, basal, profiling panel (AID 1165); settings: higher = more signal;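 also: viability of MM1S multiple myeloma cells under basal unstimulated conditions; test concentration not given here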
[5] = calcein-AM signal in unstimulated myeloma cells – cell-based, calcein-AM fluorescence, 48 h, PK04 Diversity Set, profiling panel (AID 1166); settings: RPMI8226 myeloma viability, higher = more signal;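 also: cells grown under basal conditions without added stimulus; test concentration not given here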
[6] = JC-1 mitochondrial signal, unstimulated HepG2 cells – cell-based, JC-1 fluorescence, 24 h, 100 nL compound, profiling panel (AID 1167); settings: HepG2 mitochondrial potential, higher = more signal; also: test concentration not given here
[7] = JC-1 mitochondrial signal, unstimulated adipocytes – cell-based, JC-1 fluorescence, 3T3-L1 adipocytes, 24 h, 100 nL compound, profiling panel (AID 1168); settings: JC-1 mitochondrial fluorescence, higher = more signal, called active from +8 up or from −8 down; also: test concentration not given here
[8] = JC-1 mitochondrial signal, unstimulated myeloma cells – cell-based, JC-1 fluorescence, RPMI8226, 24 h, 100 nL compound, profiling panel (AID 1169); settings: JC-1 mitochondrial potential fluorescence, higher = more signal; also: test concentration not given here
[9] = JC-1 mitochondrial signal, unstimulated MM1S myeloma – cell-based, JC-1 fluorescence, 24 h, 100 nL compound, profiling panel (AID 1170); settings: MM1S mitochondrial potential, higher = more signal; also: test concentration not given here
[10] = resazurin metabolic signal in A549 cells – cell-based, resazurin fluorescence, 24 h, PK04 Diversity Set, profiling panel (AID 1171); settings: A549 viability, higher = more signal, called active from +8 up or from −8 down; also: test concentration not given here
[11] = resazurin metabolic signal in HepG2 cells – cell-based, resazurin fluorescence, 24 h, PK04 Diversity Set, profiling panel (AID 1172); settings: HepG2 viability, higher = more signal; also: test concentration not given here
[12] = budding yeast growth changes without added modifier – OD600, strain BY4716, 24 h, basal condition, primary screen (AID 1173); settings: S. cerevisiae BY4716 growth, OD600, 24 h; higher = more signal, called active from +8 up or from −8 down
[13] = viability profiling in MM1S myeloma cells – cell-based, resazurin fluorescence, basal, 24 h, PK04 Diversity Set, profiling panel (AID 1174); settings: higher = more signal, called active from +8 up or from −8 down; also: test concentration not given here
[14] = target: Dihydroorotate dehydrogenase (quinone), mitochondrial (Plasmodium falciparum (isolate 3D7)) (UniProt Q08210); test: inhibition of P. falciparum DHODH – biochemical, C-terminal His tag, absorbance 600 nm, primary screen (AID 1175); settings: PfDHODH enzyme, DCIP absorbance 600 nm; higher = more signal, called active from +8 up or from −8 down;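 also: recombinant parasite enzyme with a five histidine tag at its C terminus; test concentration not given here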
[15] = inhibition of PAO1 biofilm formation – strain PAO1, LB-PBS medium, absorbance 600 nm, primary screen (AID 1176); also: test concentration not given here; settings: P. aeruginosa PAO1 growth/biofilm, A600, 12 h; higher = more signal
[16] = growth modulation of vineyard yeast isolate – strain RM11-1a, OD600, basal, 24 h, primary screen (AID 1177);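 also: cultures grown under basal conditions with no added stressor; test concentration not given here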; settings: S. cerevisiae RM11-1a growth, OD600, 24 h; higher = more signal, called active from +8 up or from −8 down
[17] = growth of efflux-deficient E. coli DRC39 – strain DRC39, OD650, 24 h, E. coli filamentation inducers, primary screen (AID 1178);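 also: growth measured as culture turbidity by optical density at 650 nm; test concentration not given here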; settings: E. coli DRC39 acrAB, higher = more signal, called active from +8 up or from −8 down
[18] = growth of efflux-deficient E. coli DRC39 – strain DRC39, OD650, 48 h, E. coli filamentation inducers, primary screen (AID 1179);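 also: screen aims at cell division blockers that make cells filament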; settings: E. coli DRC39 delta-acrAB growth, higher = more signal, called active from +8 up or from −8 down
[19] = viability profiling in RPMI8226 myeloma cells – cell-based, resazurin fluorescence, basal, 24 h, PK04 Diversity Set, profiling panel (AID 1180); settings: higher = more signal;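 also: RPMI8826 multiple myeloma cell line at 5000 cells per well; test concentration not given here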
[20] = target: E3 ubiquitin-protein ligase XIAP (Homo sapiens) (UniProt P98170); test: small molecules binding XIAP protein – biophysical, small-molecule microarray, fluorescence 635 nm, primary screen (AID 1181); settings: higher = more signal;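 also: score merges 667 nm emission and signal to noise over triplicate slides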
Sequence of E3 ubiquitin-protein ligase XIAP (Homo sapiens) (P98170 whole entry, looked up): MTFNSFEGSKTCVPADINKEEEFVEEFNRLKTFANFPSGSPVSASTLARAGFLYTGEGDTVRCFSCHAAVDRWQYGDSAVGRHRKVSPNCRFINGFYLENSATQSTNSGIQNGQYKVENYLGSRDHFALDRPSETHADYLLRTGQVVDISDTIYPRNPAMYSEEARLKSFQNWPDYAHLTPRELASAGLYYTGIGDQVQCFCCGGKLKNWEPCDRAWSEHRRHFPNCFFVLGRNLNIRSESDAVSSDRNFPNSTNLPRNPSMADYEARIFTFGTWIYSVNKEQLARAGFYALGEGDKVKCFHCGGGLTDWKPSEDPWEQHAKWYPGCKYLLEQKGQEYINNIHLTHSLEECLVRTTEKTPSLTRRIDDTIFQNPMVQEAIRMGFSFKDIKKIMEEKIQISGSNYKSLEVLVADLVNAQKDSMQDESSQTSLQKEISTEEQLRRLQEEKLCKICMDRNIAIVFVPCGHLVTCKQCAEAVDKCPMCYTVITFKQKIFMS

Sequence of Dihydroorotate dehydrogenase (quinone), mitochondrial (Plasmodium falciparum (isolate 3D7)) (Q08210 whole entry, looked up): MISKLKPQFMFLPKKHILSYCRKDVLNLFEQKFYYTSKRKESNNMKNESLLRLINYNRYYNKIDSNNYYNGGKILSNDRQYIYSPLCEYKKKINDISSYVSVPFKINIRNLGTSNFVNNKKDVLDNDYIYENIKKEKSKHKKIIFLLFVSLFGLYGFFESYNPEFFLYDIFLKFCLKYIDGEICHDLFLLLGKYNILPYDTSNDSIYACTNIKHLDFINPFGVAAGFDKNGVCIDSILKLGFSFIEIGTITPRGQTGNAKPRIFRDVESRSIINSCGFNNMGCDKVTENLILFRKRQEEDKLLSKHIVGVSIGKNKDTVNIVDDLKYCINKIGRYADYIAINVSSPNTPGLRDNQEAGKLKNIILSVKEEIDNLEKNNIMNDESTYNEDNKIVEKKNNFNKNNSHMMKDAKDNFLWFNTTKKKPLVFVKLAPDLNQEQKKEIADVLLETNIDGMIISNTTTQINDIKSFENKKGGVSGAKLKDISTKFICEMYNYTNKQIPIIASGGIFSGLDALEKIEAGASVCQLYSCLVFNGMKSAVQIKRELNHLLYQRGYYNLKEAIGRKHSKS

SMILES: COCC1=C2[C@@H](CCc3ccccc3)OB(O)C[C@@H]2[C@@H]2C(=O)C=CC(=O)[C@@H]2C1
- z-score [1]: 0.144
- z-score [2]: -0.147
- z-score [3]: -0.165
- z-score [4]: -3.4
- z-score [5]: -3.63
- z-score [6]: -3.14
- z-score [7]: -2.12 (inactive)
- z-score [8]: -0.654
- z-score [9]: -2.55
- z-score [10]: -0.648 (inactive)
- z-score [11]: -1.15
- z-score [12]: -5.61 (inactive)
- z-score [13]: -0.997 (inactive)
- composite z-score [14]: -4.14 (inactive)
- z-score [15]: 0.106 (inactive)
- z-score [16]: -0.143 (inactive)
- z-score [17]: -0.244 (inactive)
- z-score [18]: 0.0271 (inactive)
- z-score [19]: -0.878
- composite z-score [20]: 0.906

SMILES: Cc1ccc(S[C@]2(C(=O)O)CC(=O)N(C3Cc4ccccc4C3)[C@@H]2c2ccc(CO)cc2)cc1
- z-score [1]: -0.197
- z-score [2]: 0.729
- z-score [3]: -0.574
- z-score [4]: -0.428
- z-score [5]: -2.56
- z-score [6]: 0.125
- z-score [7]: -0.58 (inactive)
- z-score [8]: 0.522
- z-score [9]: 0.353
- z-score [10]: -0.831 (inactive)
- z-score [11]: -0.684
- z-score [12]: -0.528 (inactive)
- z-score [13]: -0.444 (inactive)
- composite z-score [14]: -1.03 (inactive)
- z-score [15]: 1.15 (inactive)
- z-score [16]: -0.157 (inactive)
- z-score [17]: -0.185 (inactive)
- z-score [18]: -0.108 (inactive)
- z-score [19]: -0.396
- composite z-score [20]: -0.205

SMILES: O=C1OCCC/C=C\[C@H]2OC34C=CCN(CCN5CCOCC5)C(=O)[C@H]3N(CCCCCCO)C(=O)[C@@H]4C12 (stereo not given in full)
- z-score [1]: 0.26
- z-score [2]: 1.3
- z-score [3]: 1.18
- z-score [4]: 1.54
- z-score [5]: 0.279
- z-score [6]: 0.538
- z-score [7]: 0.587 (inactive)
- z-score [8]: 0.0622
- z-score [9]: -0.955
- z-score [10]: -0.168 (inactive)
- z-score [11]: 0.287
- z-score [12]: -0.549 (inactive)
- z-score [13]: 0.828 (inactive)
- composite z-score [14]: -1.38 (inactive)
- z-score [15]: 0.0251 (inactive)
- z-score [16]: -1.06 (inactive)
- z-score [17]: 0.251 (inactive)
- z-score [18]: 0.547 (inactive)
- z-score [19]: 0.56
- composite z-score [20]: 0.122

SMILES: CC(C)C[C@@H]1NC(=O)[C@@H]2C[C@H](C(=O)NCCCCN(C)C)[C@H](c3cccc(OCCO)c3)N2C1=O
- z-score [1]: 0.355
- z-score [2]: 0.507
- z-score [3]: -1.2
- z-score [4]: 0.26
- z-score [5]: 0.54
- z-score [6]: -0.627
- z-score [7]: 0.454 (inactive)
- z-score [8]: -0.601
- z-score [9]: -0.443
- z-score [10]: 0.389 (inactive)
- z-score [11]: 0.0064
- z-score [12]: -0.453 (inactive)
- z-score [13]: 0.303 (inactive)
- composite z-score [14]: -1.21 (inactive)
- z-score [15]: 0.655 (inactive)
- z-score [16]: -0.121 (inactive)
- z-score [17]: 0.0825 (inactive)
- z-score [18]: -0.653 (inactive)
- z-score [19]: -0.127
- composite z-score [20]: -0.0749

SMILES: CN(C)CCCCNC(=O)[C@@H]1C[C@@H]2C(=O)N[C@@H](Cc3ccccc3)C(=O)N2[C@@H]1c1cccc(OCCO)c1
- z-score [1]: 1.74
- z-score [2]: 0.296
- z-score [3]: 1.13
- z-score [4]: -0.729
- z-score [5]: 0.573
- z-score [6]: 1.88
- z-score [7]: 0.76 (inactive)
- z-score [8]: -0.0777
- z-score [9]: 0.108
- z-score [10]: -0.0805 (inactive)
- z-score [11]: 0.225
- z-score [12]: -0.957 (inactive)
- z-score [13]: 0.977 (inactive)
- composite z-score [14]: -2.56 (inactive)
- z-score [15]: 0.215 (inactive)
- z-score [16]: -3.29 (inactive)
- z-score [17]: 2.51 (inactive)
- z-score [18]: 2.13 (inactive)
- z-score [19]: 0.588
- composite z-score [20]: 0.109

From PubChem BioAssay
